Assay results reported in ChEMBL document CHEMBL3988442, “University of Dundee, Small-Polar-MMV Screening Library” (2021).

Columns and labels:
[1] = molecular target: T1, Aspartate--tRNA(Asp/Asn) ligase (Mycobacterium tuberculosis (strain ATCC 25618 / H37Rv)) (UniProt P9WFW3); experiment: Assay for Asp RNA synthetase-1 from Mycobacterium tuberculosis; assay type: functional; design: scale not given: direction of the effect not stated beside the values; conditions: 30 µM; further: in the data most compounds retested in dose-response had high values
T1 sequence (whole entry): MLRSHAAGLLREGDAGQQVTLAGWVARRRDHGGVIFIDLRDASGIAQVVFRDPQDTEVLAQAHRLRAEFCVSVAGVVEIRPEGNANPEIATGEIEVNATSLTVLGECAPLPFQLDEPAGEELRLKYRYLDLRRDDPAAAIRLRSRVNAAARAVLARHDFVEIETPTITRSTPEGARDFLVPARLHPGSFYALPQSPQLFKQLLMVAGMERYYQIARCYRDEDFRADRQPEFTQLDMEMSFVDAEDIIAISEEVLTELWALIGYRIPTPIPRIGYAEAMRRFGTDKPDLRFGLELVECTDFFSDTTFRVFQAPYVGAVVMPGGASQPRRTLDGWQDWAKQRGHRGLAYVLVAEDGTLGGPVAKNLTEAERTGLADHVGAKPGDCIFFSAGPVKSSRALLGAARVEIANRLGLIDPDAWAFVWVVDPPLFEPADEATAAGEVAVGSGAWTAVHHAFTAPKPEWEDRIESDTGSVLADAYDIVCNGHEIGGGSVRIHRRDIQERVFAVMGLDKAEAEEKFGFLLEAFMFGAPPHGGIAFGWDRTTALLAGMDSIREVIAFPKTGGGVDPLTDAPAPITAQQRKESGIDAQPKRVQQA

[2] = molecular target: Shiga toxin 2 (Escherichia coli O157:H7) (UniProt P09385+P09386); experiment: E. coli 0.157:H7 Shiga Toxin SOP - stx2 screening assay; assay type: functional; design: scale not given: direction of the effect not stated beside the values; conditions: 30 µM

| Structure (SMILES) | Percent Effect [1] | Percent Effect [2] |
| --- | --- | --- |
| O=C(c1cccc(NCCO)c1)N1CCOCC1 | 7.13% | -69.6% |
| CCc1nc(C2CCCN2C(=O)c2ccc3c(c2)nnn3CC)no1 (centres undefined) | -5.04% | 1.14% |
| CCS(=O)(=O)CCN1CCC(N(C)Cc2noc(C(C)C)n2)C1 (centres undefined) | 0% | -10.7% |
| Cc1cccc(-c2nc(CN3CCc4cnc(C)nc4C3)no2)c1 | 4.76% | 6.99% |
| CN(C)C(=O)[C@@H]1CCO[C@@H]2CCN(Cc3ccc4c(c3)OCO4)C[C@@H]21 | -0.534% | -27.6% |
| Cc1ccc(NC(=O)C2=CN=S=N2)cc1 | -2.07% | -19.2% |
| O=C(Cc1ccc2c(c1)CCO2)N1CCCCC1Cn1cccn1 (centres undefined) | -2.75% | -6.84% |
| Cc1cccc(-c2nc(C)nn2CC(=O)N(C)C2CC2)c1 | -4.28% | 6.5% |
| CS(=O)(=O)N1CCCN(C(=O)c2ccc(Cn3ccccc3=O)o2)CC1 | 1.66% | 25% |
| O=C(NC1CC(=O)N(Cc2cccc(F)c2)C1)c1ccncc1 (centres undefined) | 0.413% | -9.17% |
| Cc1nc(C)c(C(=O)N2CCC(Nc3cccnc3)CC2)s1 | 16.8% | -45.8% |
| Cn1cc(-c2nc(CN3CCN(CCO)CC3)cs2)cn1 | -2.15% | 22.1% |
| Cc1cc(C)nc(Nc2cc(C3CCCN(C)C3)nc(C)n2)n1 (centres undefined) | 0.64% | -0.428% |
| CCn1nc(C)c2nnn(CC(=O)Nc3c(C)cccc3C)c(=O)c21 | -2.79% | -11.8% |
| CC(c1ccco1)N(C)Cc1nc2c(cnn2C)c(=O)[nH]1 (centres undefined) | -2.56% | -9.3% |
| O=C(CCCOc1ccc(F)cc1F)N1CCCC1Cn1cccn1 (centres undefined) | -7.61% | 17.6% |
| CC(=O)N1CC(=O)N(c2ccccc2)CC12CCN(Cc1cccs1)C2 (centres undefined) | 2.3% | -33.9% |
